ALDH1A1 inh: inhibitors of human aldehyde dehydrogenase 1A1; actives 7.3% (n = 220,000); Purified ALDH1A1, NADH fluorescence, propionaldehyde substrate; P00352; Potency, µM (doses to about 75.3 µM), inactives show top-dose activity, negative = inhibition, hits mostly inhibitors; active = well fitted inhibition curve with a large enough effect, not every such curve was filed as active; inconclusive = small, poorly fitted or top-dose-only effect, or another doubt; inactive = no such curve, though single readings can be large or run the other way;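 also: potency is read from the fitted curve at half-maximal effect; plate controls were no enzyme wells and a reference inhibitor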
Target sequence (P00352 whole entry, looked up): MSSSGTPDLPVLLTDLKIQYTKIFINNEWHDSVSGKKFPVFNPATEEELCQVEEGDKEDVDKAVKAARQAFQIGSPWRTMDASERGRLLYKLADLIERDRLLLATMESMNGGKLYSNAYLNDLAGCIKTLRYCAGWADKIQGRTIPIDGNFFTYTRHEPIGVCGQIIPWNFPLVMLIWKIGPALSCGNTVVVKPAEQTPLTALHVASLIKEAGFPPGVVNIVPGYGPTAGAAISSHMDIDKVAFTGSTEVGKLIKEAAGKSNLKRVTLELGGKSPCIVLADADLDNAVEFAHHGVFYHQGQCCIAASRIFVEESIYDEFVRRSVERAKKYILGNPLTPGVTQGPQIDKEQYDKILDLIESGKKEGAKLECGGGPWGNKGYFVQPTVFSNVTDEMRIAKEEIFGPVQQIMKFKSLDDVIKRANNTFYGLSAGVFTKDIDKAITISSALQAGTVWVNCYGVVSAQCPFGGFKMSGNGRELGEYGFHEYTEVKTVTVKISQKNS
NPSR antag: blocks cAMP signaling of the human neuropeptide S receptor; Q6W5P4; CHO-NPSR cells, cAMP TR-FRET, antagonist mode; Potency, µM (top dose mostly 38.3 µM), for inactives: at the top dose activity change, negative = inhibition, usual class: inhibitors; actives 1% (n = 220,000); also: potency is read from the fitted curve at half-maximal effect; nearly all actives have a fitted effect of over 50% in size
RGS12 GoLoco inh: inhibitors of human Gai1-RGS12 GoLoco interaction (red fluorophore); AID 880; actives 0.44% (n = 230,000); P63096; Gai1:RGS12 GoLoco peptide FP, rhodamine, 10 min; Potency, µM (highest dose often 61.6 µM), for the others: at the top dose activity, negative = inhibition, usual class: inhibitors; active = well fitted inhibition curve with a large enough effect, not every such curve was filed as active; inactive = no such curve, though single readings can be large or run the other way; also: potency is read from the fitted curve at half-maximal effect; nearly all actives have a fitted effect of over 30% in size
Sfp PPTase inh: inhibitors of Bacillus subtilis Sfp phosphopantetheinyl transferase; Q9F4F7; Biochemical Sfp PPTase activity, qHTS; Potency, µM, for the others: largest response in the series, negative = inhibition, usual class: inhibitors; actives 3.5% (n = 310,000); AID 1490;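 also: the enzyme is Sfp with the accession as filed and its product quenches rhodamine fluorescence; potency is read from the fitted curve at half-maximal effect; 0% = enzyme reaction without inhibitor and -100% = no enzyme wells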
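Fluorescence-quenching assay with 15 nM Sfp, 5 uM rhodamine-CoA and 12.5 uM BHQ-2-labelled ybbR peptide in pH 7.6 Hepes/MgCl2 buffer. Enzyme was pre-incubated with compound for 15 min at room temperature. Rate was taken from the 30-min fluorescence change (525/598 nm).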
KDM4E inh: inhibitors of human JMJD2E histone demethylase. B2RXH2. JMJD2E catalytic domain, FDH-coupled NADH fluorescence (FDH is formaldehyde dehydrogenase). Potency, µM (series often up to 57.1 µM), without a hit: top-dose activity change, negative = inhibition, hits mostly inhibitors. actives 1.6% (n = 230,000); active = well fitted inhibition curve with a large enough effect, not every such curve was filed as active; inconclusive = small, poorly fitted or top-dose-only effect, or another doubt; inactive = no such curve, though single readings can be large or run the other way;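 also: potency is read from the fitted curve at half-maximal effect; 0% = wells with enzyme and -100% = buffer wells without enzyme; nearly all actives have a fitted effect of over 50% in size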
Coupling enz: counter-screen for Giardia aldolase inhibitors: coupling enzyme system; coupling enzyme system counterscreen, AmpLite Red fluorescence; activity change, negative = inhibition, % at 58.2 µM, hits read low; actives 0.67% (n = 290,000); AID 2472; in the data active = activity change below about -30%
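Activity here indicates interference with the coupling reaction, not aldolase inhibition. Compounds at 57.5 uM final met coupling enzymes for 10 min at RT; substrate and AmpLite Red detection followed, with a 525/598 nm fluorescence read after 20 min.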
Numbers without * were called inactive; ? = inconclusive; / = no result given; [ ] = dose if it differs, or a comment. Compounds with a hit are over-represented: about 8.5% of the library has one in this group of screens. Unless noted, calls follow the shape of the dose curve; as a rule, active = well fitted curve in the direction sought with a large enough effect; inconclusive = small, poorly fitted or top-dose-only effect, or another doubt; inactive = no such curve, though single readings can be large; an effect the other way counts as inactive or inconclusive. Unless noted, % is scaled to controls: 0 for no effect and ±100 for the full control effect.

SMILES	ALDH1A1 inh	NPSR antag	RGS12 GoLoco inh	Sfp PPTase inh	KDM4E inh	Coupling enz
CCOC(=O)c1nnc(-c2ccccc2)nc1Sc1ccccc1Cl	-3%	-27%[46.1 µM]	-1%	79µM*	4%	-3
Cc1noc(C)c1CSc1ncnc2sc3c(c12)CCCCC3	28µM*	-33%	10%	-27%	?	10
O=[N+]([O-])c1ccc2c(c1)C(N1CCOCC1)/C(=C/COc1ccc(F)cc1)O2 (configuration not stated)	?	-17%[46.1 µM]	2%	7%	1%	-2
Cc1onc(C(=O)Nc2ccccc2C(F)(F)F)c1[N+](=O)[O-]	/	/	/	12%	/	/
COc1ccccc1NC(=O)CCNS(=O)(=O)c1ccc2c(c1)CC(C)N2C(=O)C1CC1 (configuration not stated)	/	/	/	12%	/	1
CC(=O)Nc1cccc(C(=O)/C=C/c2ccco2)c1	10µM*	-11%[46.1 µM]	2%	14µM*	?	0
NC(CSS(=O)(=O)O)=NCCC12CC3CC(CC(O)(C3)C1)C2	-6%	10%	-17%	50µM*	-6%	-2
COc1ccc(CNC(=O)C2CCN(S(=O)(=O)c3cccc4nonc34)CC2)cc1	/	/	/	6%	/	-1
Nc1ccc2cc3ccccc3cc2c1	2µM*	/	8%	/	/	/
Cc1ccc(Nc2cc(C)nc(-c3ccccc3)n2)cc1	/	/	/	2%	/	-7
COC(=O)c1sc(=S)sc1C(=O)OC	-11%	-2%[46.1 µM]	3%	-26%	0%	1
COC(=O)c1sccc1NC(=O)CC1C(=O)NCCN1C(=O)c1ccc(N(C)C)cc1 (configuration not stated)	10µM*	-29%	2%	-7%	3%	-3
CCCCSc1nnc([C@H](C)NC(=O)OC(C)(C)C)o1	22µM*	-14%[46.1 µM]	6%	11%	9%	5
Cn1c(SCC(=O)Nc2ccccc2-c2ccccc2)nnc1-c1ccco1	8.9µM*	-7%[46.1 µM]	7%	-14%	1%	0
CCNC(=S)N(CCCO)Cc1cc2cc3c(cc2[nH]c1=O)OCCO3	/	/	/	8%	/	0
CCCc1nnc2n1N=C(c1ccc(C)cc1)CS2	/	/	/	7%	/	/
CCOc1cc(OCC)cc(C(=O)NC(=S)Nc2cccc(C(F)(F)F)c2)c1	3.5µM*	?	3%	89µM*	-2%	-8
Nc1nc(CSc2nc3ccccc3s2)nc(N2CCOCC2)n1	-9%	0%	-1%	26%	3%	4
CCOC(=O)Cc1csc(/C(=N/O)C(N)=O)n1	28µM*	-7%[46.1 µM]	-4%	40µM*	-27%	-11
COc1ccc(C2NC(c3ccc(OC)cc3)C(c3ccccc3)C(=O)C2c2ccccc2)cc1 (configuration not stated)	?	-19%	-1%	0%	-5%	-3
O=C(Nc1ccc(OC(F)F)c(Cl)c1)Nc1ccc2c(c1)OCO2	0%	-9%[46.1 µM]	6%	0%	-5%	0
CN1CCN(C(=S)Nc2ccc([N+](=O)[O-])cc2)CC1	-2%	-2%[46.1 µM]	5%	89µM*	-1%	-2
Cn1cnnc1SCc1ccccc1	5%	-10%[46.1 µM]	6%	0%	0%	3
CCc1ncnc2cc(OC)c(OC)cc12	/	/	/	-11%	/	/
Cc1ccc(-c2cc(NC(=O)CCl)n(-c3ccccc3)n2)cc1	0.5µM*	?	4%	13%	-21%	-11
SMILES	ALDH1A1 inh	NPSR antag	RGS12 GoLoco inh	Sfp PPTase inh	KDM4E inh	Coupling enz
CCOC(=O)c1c(NC(=O)CSc2ccccc2C(=O)O)sc(C)c1C	2%	45%	32%	5%	-3%	1
CC1=NN(C(N)=S)C(=O)C1N=Nc1cccc(C)c1 (configuration not stated)	/	-2%	18%	0%	7%	-2
CC(/C=N/NC(=O)c1nnn(-c2nonc2N)c1C(C)C)=C\c1ccco1	/	/	/	-14%	/	-2
CC1CCN(C(=O)CCNS(=O)(=O)c2ccc3c(c2)c(=O)n(C)c(=O)n3C)CC1	/	/	/	11%	/	2
COc1ccc(-c2cc(C)no2)cc1S(=O)(=O)N1CCCN(Cc2ccccc2Cl)C1	/	/	/	-4%	/	-1
CCOC(=O)c1ccc(NC(=O)CCSCCc2ccccn2)cc1	-5%	5%	9%	4%	?	-2
O=c1c2ccccc2nnn1CSc1nnc(COc2ccc(Cl)cc2)n1Cc1ccco1	?	-27%[46.1 µM]	-14%	-25%	12%	/
CC(=O)c1c(C)[nH]c(C2=NNC(=NCc3ccccc3)SC2)c1C	28µM*	-32%	-13%	50µM*	?	-17
Cc1ccccc1NS(=O)(=O)c1cc(C(=O)Nc2cccc([N+](=O)[O-])c2)ccc1C	22µM*	-33%	4%	?	-3%	1
Cc1cccc(CNc2ncnc3ccc(-c4cccc(NS(C)(=O)=O)c4)cc23)c1	?	/	-4%	18%	?	-9
CCOC(=O)C1=C(COC(=O)COc2ccc(C#N)cc2)NC(=O)NC1C (configuration not stated)	/	/	/	14%	/	/
CC1=C(C#N)C(c2ccccc2)C2=C(N1)c1ccccc1C2=O (configuration not stated)	13µM*	-15%	6%	9%	1%	1
Cc1cc(OCC(=O)NCCc2c[nH]c3ccccc23)c2c(C)cc(=O)oc2c1	/	/	/	1%	/	0
O=[N+]([O-])C(=C1Nc2ccccc2N1)/C(Cl)=C(/Cl)Br	24µM*	-14%	61%	-19%	?	-3
Cc1cc(Br)cc(C)c1OCCCCN(C)C	?	9%[46.1 µM]	-2%	79µM*	?	2
O=C(N/N=C/c1ccc(O)cc1)c1cc[n+](Cc2ccccc2)cc1	?	5%	9%	0%	-1%	2
Nc1ccc2ncccc2c1N	-6%	23%	-1%	6.3µM*	-26%	-40*
CCCCCCCCCCCCCCOS(=O)(=O)O	/	/	/	14%	/	10
CC(=O)c1ccc(N2CCCCC2)c(F)c1	-6%	0%	3%	6%	-31%	4
O=C(CCCC(=O)N1CCN(c2ccc([N+](=O)[O-])cc2)CC1)c1ccccc1	28µM*	-1%	6%	1%	1%	0
CCCCn1c(SCN2C(=O)c3ccccc3C2=O)nc2cc(S(N)(=O)=O)ccc21	28µM*	-20%[46.1 µM]	6%	1%	6%	-4
O=C(NP(=O)(N1CCCC1)N1CCCC1)C1=C(N2CCOCC2)/C(=C/c2cccc([N+](=O)[O-])c2)CC1	10µM*	-16%	6%	-6%	0%	2
Cc1ccc2cccc(OCC(=O)c3cc(C)n(Cc4ccco4)c3C)c2n1	?	-34%	40%	56µM*	-16%	-16
COc1cc(NS(=O)(=O)c2ccc(NC(=S)NC(=O)/C=C/c3ccco3)cc2)ncn1	?	10µM*	13%	-27%	-9%	1
CCN(C(=O)COC(=O)CNC(=O)c1ccc2ccccc2c1)C1CCS(=O)(=O)C1 (configuration not stated)	-3%	0%	5%	17%	-13%	0
